The record followed here is PubChem BioAssay AID651598 (Sanford-Burnham Center for Chemical Genomics, 2012).

“And” between values parts separate entries of the source, which are not always exact repeats. Equal entries are not always repeated.

Chain of C-X-C chemokine receptor type 6 (Homo sapiens) (O00574 whole entry, looked up): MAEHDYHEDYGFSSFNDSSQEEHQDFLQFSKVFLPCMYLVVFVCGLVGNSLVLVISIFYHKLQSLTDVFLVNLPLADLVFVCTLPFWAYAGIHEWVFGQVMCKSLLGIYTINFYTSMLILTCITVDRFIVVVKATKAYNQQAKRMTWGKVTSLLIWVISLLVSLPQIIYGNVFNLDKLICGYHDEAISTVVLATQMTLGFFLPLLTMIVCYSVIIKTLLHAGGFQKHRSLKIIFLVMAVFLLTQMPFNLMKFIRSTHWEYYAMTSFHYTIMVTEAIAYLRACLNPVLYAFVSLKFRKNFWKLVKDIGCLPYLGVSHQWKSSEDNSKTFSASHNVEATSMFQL

This assay addresses C-X-C chemokine receptor type 6 (Homo sapiens) (UniProt O00574). The assay is described as follows: apelin receptor (APJ) antagonists, SAR follow-up, counter-screen for CXCR6 antagonist project, cell-based, beta-arrestin, DiscoveRx, panel, CHO-K1 (AID 651598). As to conditions: CHO-K1 PathHunter beta-arrestin luminescence, antagonist mode; run 5, at 80 µM (top of the series).
For the molecule `COc1cc(C(=O)NC2CC3CCC(C2)N3CC(=O)Nc2ccccc2)cc(OC)c1OC` (stereo not drawn), the inhibition is 45.3% and 9.45%.
The value for `COc1cc(C(=O)NC2CC3CCCC(C2)N3CC(=O)Nc2ccccc2)cc(OC)c1OC` (stereo not drawn) was 85.4% and 45.2% and 22.2%.
Next, `COc1cc(C(=O)NC2CCN(CC(=O)Nc3ccccc3)CC2)cc(OC)c1OC`: 12%.
